{
  "source": "PubChem BioAssay (NCATS)",
  "note": "Results filed as inconclusive are left out. A call without a number means that no potency is given here. Activity calls are given as the source filed them. Calls come from the whole dose curve; as a rule, active = well fitted inhibition curve with a large enough effect; inconclusive = small, poorly fitted or top-dose-only effect; inactive = flat fitted curve, though single readings scatter. Potency is the fitted concentration of half-maximal effect.",
  "data": [
    {"molecular_target": "Ubiquitin carboxyl-terminal hydrolase 1 (Homo sapiens) (UniProt O94782)", "sequence (O94782 whole entry, looked up)": "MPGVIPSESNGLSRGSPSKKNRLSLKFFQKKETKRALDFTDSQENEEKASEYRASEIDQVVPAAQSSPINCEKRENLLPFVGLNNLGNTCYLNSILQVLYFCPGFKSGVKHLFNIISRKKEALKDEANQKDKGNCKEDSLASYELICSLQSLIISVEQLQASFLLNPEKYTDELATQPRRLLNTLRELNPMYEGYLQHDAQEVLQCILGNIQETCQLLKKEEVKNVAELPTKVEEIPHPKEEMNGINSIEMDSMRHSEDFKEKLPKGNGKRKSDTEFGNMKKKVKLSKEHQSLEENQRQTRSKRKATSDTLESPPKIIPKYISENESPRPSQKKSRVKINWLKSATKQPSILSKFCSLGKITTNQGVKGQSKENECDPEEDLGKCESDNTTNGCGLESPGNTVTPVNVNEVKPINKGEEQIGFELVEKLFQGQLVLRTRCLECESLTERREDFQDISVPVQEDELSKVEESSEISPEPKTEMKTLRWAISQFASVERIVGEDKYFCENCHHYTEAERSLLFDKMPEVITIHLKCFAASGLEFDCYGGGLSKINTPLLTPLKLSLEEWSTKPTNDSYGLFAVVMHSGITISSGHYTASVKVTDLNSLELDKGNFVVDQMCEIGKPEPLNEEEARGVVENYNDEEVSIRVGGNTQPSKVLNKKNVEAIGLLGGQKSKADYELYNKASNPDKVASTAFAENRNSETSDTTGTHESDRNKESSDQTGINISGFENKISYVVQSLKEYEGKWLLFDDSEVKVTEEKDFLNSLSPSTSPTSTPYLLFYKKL", "experiment": "Inhibitors of USP1/UAF1: Pilot qHTS (AID 504865); note: nearly all actives have a fitted effect of over 35% in size", "conditions": "purified USP1/UAF1, Ub-rhodamine cleavage fluorescence; series mostly up to 114 µM", "how_it_was_run": "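In 50mM HEPES pH 7.8 containing 0.5mM EDTA, 1mM TCEP, 0.1 mg/ml BSA and 0.01% Tween-20, 1nM USP1/UAF1 is exposed to compound for 15 min, then Ub-Rho (150nM final) is added and fluorescence is read over time.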", "values": [
      {"smiles": "CNCCc1ccccn1", "Potency": "inactive"},
      {"smiles": "CC(C)Nc1cccnc1N1CCN(C(=O)c2cc3cc(NS(C)(=O)=O)ccc3[nH]2)CC1", "Potency": "inactive"},
      {"smiles": "CCCCC(CC)CN1CN(CC(CC)CCCC)CC(C)(N)C1", "note": "(configuration not stated)", "Potency": "inactive"},
      {"smiles": "COc1cc(C(=O)N2CCCCCCC2)cc(OC)c1OC", "Potency": "inactive"},
      {"smiles": "Nc1ccc(C(=O)NCC(=O)O)cc1", "Potency": "inactive"},
      {"smiles": "CC(=O)O[C@H]1C[C@@H]2CC[C@@H]3[C@H](CC[C@@]4(C)[C@H]3C[C@H]([N+]3(C)CCCCC3)[C@@H]4OC(C)=O)[C@@]2(C)C[C@@H]1N1CCCCC1", "Potency": "inactive"},
      {"smiles": "CC(=O)NO", "Potency": "inactive"},
      {"smiles": "NC(=S)N/N=C/c1cccnc1", "Potency": "inactive"},
      {"smiles": "CN1CCC(OC(c2ccccc2)c2ccccc2)CC1", "Potency": "inactive"},
      {"smiles": "CC(C)NCC(O)c1ccc2ccccc2c1", "note": "(configuration not stated)", "Potency": "inactive"},
      {"smiles": "OCc1ccccn1", "Potency": "inactive"},
      {"smiles": "CC1CCc2c(N3CCC(O)CC3)c(F)cc3c(=O)c(C(=O)O)cn1c23", "note": "(configuration not stated)", "Potency": "inactive"},
      {"smiles": "CC[N+](C)(CC)CCOC(=O)C(O)(c1ccccc1)C1CCCCC1", "note": "(configuration not stated)", "Potency": "inactive"},
      {"smiles": "O=C(O)CCC(=O)Nc1ccc(S(=O)(=O)Nc2nccs2)cc1", "Potency": "inactive"},
      {"smiles": "CN(C)CCN1C(=O)c2ccccc2N(C)c2ccccc21", "Potency": "inactive"},
      {"smiles": "CCN(CC)CCNC(=O)COc1ccc(OC)cc1", "Potency": "inactive"},
      {"smiles": "O=C(Nc1ccc([N+](=O)[O-])cc1)Nc1ccc([N+](=O)[O-])cc1", "Potency": "inactive"},
      {"smiles": "Cc1ccc(S(=O)(=O)NC(=O)NC2CCCC2)cc1", "Potency": "inactive"},
      {"smiles": "CCC(Cc1c(I)cc(I)c(N)c1I)C(=O)O", "note": "(configuration not stated)", "Potency": "inactive"},
      {"smiles": "CC1=C(C(=O)O)N2C(=O)[C@@H](NC(=O)[C@H](N)c3ccccc3)[C@H]2SC1", "Potency": "inactive"},
      {"smiles": "CC(C)=CCOc1ccc(/C=C/C(=O)c2ccc(OCC=C(C)C)cc2OCC(=O)O)cc1", "Potency": "79.4 µM (active)"},
      {"smiles": "OC1C(O)C(O)C(O)C(O)C1O", "note": "(configuration not stated)", "Potency": "inactive"},
      {"smiles": "CCOc1cc(OCC)c(C(=O)CCC(=O)O)cc1OCC", "Potency": "inactive"},
      {"smiles": "CCN(CC)CCNC(=O)c1cc(Br)c(N)cc1OC", "Potency": "inactive"},
      {"smiles": "CCCCc1cc2ccccc2c(OCCN(C)C)n1", "Potency": "inactive"},
      {"smiles": "CC(C)CCCC(C)N", "note": "(configuration not stated)", "Potency": "inactive"},
      {"smiles": "CCN(CC)CCOc1ccccc1C(=O)CCc1ccccc1", "Potency": "inactive"},
      {"smiles": "Cn1c(=O)c2[nH]c(Br)nc2n(C)c1=O", "Potency": "inactive"},
      {"smiles": "CCN(CC)CCOC(=O)C1(c2ccccc2)CCCC1", "Potency": "inactive"},
      {"smiles": "NC(=O)C1(N2CCCCC2)CCN(CCCC(=O)c2ccc(F)cc2)CC1", "Potency": "inactive"},
      {"smiles": "NCCNC(=O)c1ccc(Cl)cn1", "Potency": "inactive"},
      {"smiles": "O=C(O)C1(C(=O)O)CCC1.[NH2-].[NH2-].[Pt+2]", "Potency": "inactive"},
      {"smiles": "C[N+]1(C)CCC(=C(c2ccccc2)c2ccccc2)CC1", "Potency": "inactive"},
      {"smiles": "COc1cc(N)c(Cl)cc1C(=O)NC1CCN(Cc2ccccc2)CC1", "Potency": "inactive"},
      {"smiles": "O=C(O)CCc1nc2ccccc2[nH]1", "Potency": "inactive"},
      {"smiles": "CC(C(=O)O)c1cccc(Oc2ccccc2)c1", "note": "(configuration not stated)", "Potency": "inactive"},
      {"smiles": "NS(=O)(=O)c1cc(C(=O)O)cc(N2CCCC2)c1Oc1ccccc1", "Potency": "inactive"}
    ]}
  ]
}
